Experimental data taken from the supplement of paper PMC10382584, “Macrocyclization of linear molecules by deep learning to facilitate macrocyclic drug candidates discovery” (Nature Communications, 2023).

compound: Cc1cnc(Nc2ccc(OCCN3CCCC3)cc2)nc1Nc1cccc(S(=O)(=O)NC(C)(C)C)c1 [Fedratinib]; assay: percent of DMSO control binding (KINOMEscan); higher = weaker binding / less inhibition; extreme values may be limits of the assay; details: concentration: 100 nM

UniProt Q16659, sequence (Q16659 whole entry): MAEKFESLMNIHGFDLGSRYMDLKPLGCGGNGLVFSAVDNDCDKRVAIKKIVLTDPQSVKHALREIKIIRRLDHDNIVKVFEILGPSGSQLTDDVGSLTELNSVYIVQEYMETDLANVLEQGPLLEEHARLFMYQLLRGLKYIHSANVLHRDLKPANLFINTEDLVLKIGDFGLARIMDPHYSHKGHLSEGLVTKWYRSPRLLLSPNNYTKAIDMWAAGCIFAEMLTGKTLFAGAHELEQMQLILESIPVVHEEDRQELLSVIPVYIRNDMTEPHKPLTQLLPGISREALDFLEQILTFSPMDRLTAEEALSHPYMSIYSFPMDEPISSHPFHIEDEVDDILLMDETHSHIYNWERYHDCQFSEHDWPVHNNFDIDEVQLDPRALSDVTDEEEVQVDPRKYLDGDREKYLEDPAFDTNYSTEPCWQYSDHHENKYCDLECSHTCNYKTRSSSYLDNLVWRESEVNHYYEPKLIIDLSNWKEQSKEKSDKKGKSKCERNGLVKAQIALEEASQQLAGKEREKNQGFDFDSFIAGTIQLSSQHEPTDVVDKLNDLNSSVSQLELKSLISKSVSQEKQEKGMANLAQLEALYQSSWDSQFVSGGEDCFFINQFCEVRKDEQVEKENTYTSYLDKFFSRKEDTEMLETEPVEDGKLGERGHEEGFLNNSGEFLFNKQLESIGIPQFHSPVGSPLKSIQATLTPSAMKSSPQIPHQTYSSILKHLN
UniProt O96013, sequence (O96013 whole entry, looked up): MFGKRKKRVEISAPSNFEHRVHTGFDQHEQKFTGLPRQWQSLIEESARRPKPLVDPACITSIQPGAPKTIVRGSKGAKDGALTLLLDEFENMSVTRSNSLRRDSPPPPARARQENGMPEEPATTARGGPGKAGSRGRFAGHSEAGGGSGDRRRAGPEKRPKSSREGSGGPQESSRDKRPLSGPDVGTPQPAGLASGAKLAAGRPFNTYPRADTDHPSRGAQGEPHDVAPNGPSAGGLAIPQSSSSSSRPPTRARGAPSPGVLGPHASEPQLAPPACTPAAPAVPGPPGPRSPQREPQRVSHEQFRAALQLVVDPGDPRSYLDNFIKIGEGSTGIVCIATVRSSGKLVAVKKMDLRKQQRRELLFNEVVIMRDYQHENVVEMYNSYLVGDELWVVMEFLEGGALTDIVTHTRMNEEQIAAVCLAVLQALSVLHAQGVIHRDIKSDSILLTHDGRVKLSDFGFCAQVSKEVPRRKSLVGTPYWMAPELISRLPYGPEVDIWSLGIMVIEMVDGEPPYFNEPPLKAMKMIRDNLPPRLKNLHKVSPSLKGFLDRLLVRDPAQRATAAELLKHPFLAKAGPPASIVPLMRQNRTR
UniProt Q15831, sequence (Q15831 whole entry): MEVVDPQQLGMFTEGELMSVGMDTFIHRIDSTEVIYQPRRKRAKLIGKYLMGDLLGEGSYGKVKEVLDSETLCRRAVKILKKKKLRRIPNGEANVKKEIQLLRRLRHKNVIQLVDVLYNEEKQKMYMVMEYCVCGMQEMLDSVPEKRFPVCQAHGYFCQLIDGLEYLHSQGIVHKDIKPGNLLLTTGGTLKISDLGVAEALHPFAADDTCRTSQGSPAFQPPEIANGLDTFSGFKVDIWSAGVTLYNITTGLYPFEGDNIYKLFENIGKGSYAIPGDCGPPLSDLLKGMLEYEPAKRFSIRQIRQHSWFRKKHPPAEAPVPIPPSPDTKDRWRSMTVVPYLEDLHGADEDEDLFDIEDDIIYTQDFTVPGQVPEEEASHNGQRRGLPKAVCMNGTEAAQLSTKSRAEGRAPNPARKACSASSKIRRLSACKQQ
UniProt O75676, sequence (O75676 whole entry, looked up): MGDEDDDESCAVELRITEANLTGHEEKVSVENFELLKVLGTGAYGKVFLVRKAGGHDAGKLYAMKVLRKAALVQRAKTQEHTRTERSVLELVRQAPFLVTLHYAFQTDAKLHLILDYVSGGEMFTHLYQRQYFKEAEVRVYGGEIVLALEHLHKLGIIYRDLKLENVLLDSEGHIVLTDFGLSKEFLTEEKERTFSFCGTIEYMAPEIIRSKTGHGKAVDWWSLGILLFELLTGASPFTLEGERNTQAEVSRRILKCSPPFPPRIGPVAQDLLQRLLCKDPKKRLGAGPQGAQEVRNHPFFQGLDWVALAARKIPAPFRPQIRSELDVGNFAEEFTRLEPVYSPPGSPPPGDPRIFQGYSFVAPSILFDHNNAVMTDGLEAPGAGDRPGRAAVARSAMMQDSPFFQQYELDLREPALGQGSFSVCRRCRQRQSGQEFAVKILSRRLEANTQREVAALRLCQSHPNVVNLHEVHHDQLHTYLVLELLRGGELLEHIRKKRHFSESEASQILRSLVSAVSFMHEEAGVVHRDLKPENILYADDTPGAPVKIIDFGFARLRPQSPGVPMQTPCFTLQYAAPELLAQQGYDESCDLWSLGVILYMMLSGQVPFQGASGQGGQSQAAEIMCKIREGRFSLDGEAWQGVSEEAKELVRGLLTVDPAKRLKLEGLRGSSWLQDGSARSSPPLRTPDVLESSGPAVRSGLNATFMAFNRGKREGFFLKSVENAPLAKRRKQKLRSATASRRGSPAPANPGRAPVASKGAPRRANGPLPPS
UniProt O15146, sequence (O15146 whole entry): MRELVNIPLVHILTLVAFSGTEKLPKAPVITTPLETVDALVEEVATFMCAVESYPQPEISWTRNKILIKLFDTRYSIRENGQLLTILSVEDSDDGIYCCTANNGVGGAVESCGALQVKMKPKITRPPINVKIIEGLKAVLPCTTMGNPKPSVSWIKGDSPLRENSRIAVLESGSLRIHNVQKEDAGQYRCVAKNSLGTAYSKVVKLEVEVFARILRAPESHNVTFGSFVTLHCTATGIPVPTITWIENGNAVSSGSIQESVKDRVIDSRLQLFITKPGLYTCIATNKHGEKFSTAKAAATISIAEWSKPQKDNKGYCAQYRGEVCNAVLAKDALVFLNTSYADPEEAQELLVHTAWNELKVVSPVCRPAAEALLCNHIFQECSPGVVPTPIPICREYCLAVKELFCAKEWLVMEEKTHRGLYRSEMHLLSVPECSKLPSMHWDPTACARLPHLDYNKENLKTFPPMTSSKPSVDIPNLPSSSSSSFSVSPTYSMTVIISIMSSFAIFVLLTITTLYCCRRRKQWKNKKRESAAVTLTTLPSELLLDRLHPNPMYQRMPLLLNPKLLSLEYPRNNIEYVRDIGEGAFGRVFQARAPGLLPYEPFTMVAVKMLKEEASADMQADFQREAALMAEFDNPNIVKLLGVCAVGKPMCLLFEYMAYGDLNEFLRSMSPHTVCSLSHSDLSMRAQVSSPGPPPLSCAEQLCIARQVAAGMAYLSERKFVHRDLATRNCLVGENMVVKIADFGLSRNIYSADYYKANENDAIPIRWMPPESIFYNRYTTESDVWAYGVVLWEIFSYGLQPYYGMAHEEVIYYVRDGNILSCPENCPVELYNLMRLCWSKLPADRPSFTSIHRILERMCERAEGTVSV
UniProt Q9UM73, sequence (Q9UM73 whole entry L1196M, looked up): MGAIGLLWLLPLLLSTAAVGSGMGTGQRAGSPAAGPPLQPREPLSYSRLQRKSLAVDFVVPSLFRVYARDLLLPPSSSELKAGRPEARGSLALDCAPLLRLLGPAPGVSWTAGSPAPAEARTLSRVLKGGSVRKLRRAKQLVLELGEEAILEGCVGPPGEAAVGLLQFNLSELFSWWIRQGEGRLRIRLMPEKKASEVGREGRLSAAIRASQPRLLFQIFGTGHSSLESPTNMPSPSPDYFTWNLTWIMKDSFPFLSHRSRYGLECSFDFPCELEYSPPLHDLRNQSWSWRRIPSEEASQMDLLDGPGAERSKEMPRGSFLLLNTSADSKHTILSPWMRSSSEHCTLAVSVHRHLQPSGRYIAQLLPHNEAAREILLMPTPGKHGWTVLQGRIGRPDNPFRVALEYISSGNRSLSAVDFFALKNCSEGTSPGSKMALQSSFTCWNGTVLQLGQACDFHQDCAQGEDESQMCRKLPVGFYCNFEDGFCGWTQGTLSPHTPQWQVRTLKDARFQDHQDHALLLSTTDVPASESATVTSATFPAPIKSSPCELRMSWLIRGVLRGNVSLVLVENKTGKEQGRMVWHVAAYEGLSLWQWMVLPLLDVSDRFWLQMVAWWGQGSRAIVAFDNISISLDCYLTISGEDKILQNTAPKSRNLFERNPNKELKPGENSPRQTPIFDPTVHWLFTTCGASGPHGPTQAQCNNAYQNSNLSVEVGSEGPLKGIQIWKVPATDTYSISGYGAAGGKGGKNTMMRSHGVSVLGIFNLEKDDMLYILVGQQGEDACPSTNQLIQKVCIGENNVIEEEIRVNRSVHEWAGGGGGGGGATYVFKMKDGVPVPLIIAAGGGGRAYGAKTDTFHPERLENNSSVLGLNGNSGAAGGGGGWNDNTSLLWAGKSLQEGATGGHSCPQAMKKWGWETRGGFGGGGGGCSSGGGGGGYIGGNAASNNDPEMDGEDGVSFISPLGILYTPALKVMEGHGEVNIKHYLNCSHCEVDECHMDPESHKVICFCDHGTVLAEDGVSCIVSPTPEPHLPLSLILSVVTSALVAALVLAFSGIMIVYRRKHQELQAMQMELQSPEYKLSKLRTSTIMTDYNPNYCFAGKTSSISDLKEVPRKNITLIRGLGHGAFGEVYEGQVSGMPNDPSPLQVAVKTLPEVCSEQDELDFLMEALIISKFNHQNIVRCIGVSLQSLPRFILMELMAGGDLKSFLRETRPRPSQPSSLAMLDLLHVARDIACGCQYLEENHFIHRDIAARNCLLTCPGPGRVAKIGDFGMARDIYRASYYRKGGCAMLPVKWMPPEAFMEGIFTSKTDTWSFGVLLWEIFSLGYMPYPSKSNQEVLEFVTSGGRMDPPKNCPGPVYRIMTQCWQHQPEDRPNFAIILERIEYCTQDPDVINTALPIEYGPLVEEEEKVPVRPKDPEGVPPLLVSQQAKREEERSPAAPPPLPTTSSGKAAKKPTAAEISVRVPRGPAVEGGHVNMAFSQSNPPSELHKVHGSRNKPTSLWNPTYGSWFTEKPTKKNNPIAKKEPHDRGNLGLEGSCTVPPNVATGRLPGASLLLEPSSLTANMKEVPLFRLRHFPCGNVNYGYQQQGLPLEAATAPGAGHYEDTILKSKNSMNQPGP

| Target | percent of DMSO control binding [%] |
| --- | --- |
| BMPR2 (UniProt Q13873) | 68 |
| BRAF(V600E) | 95 |
| MKNK1 (UniProt Q9BUB5) | 88 |
| CDK4-cyclinD3 (UniProt P11802) | 90 |
| PFCDPK1(P.falciparum) | 100 |
| VRK2 (UniProt Q86Y07) | 63 |
| PRKD3 (UniProt O94806) | 100 |
| PAK4 (UniProt O96013) | 100 |
| CDK9 (UniProt P50750) | 97 |
| ALK(L1196M) (UniProt Q9UM73) | 67 |
| RAF1 (UniProt P04049) | 85 |
| EPHB4 (UniProt P54760) | 100 |
| LKB1 (UniProt Q15831) | 40 |
| SYK (UniProt P43405) | 100 |
| RSK1(Kin.Dom.1-N-terminal) (UniProt Q15418) | 89 |
| LRRK2(G2019S) (UniProt Q5S007) | 76 |
| ERK3 (UniProt Q16659) | 100 |
| FLT1 (UniProt P17948) | 100 |
| PFTAIRE2 (UniProt Q96Q40) | 100 |
| GCN2(Kin.Dom.2,S808G) | 61 |
| ERBB2 (UniProt P04626) | 73 |
| MET(Y1235D) (UniProt P08581) | 100 |
| PFTK1 (UniProt O94921) | 100 |
| MEK1 (UniProt Q02750) | 62 |
| MUSK (UniProt O15146) | 96 |
| MLK2 (UniProt Q02779) | 78 |
| RPS6KA4(Kin.Dom.2-C-terminal) (UniProt O75676) | 39 |
| EGFR(S752-I759del) (UniProt P00533) | 88 |
